Screening data from PubChem BioAssay.
UGM FP inh: blocks M. tuberculosis UGM enzyme; purified UGM, fluorescence polarization probe displacement; inhibition, % at 10 µM; P9WIQ1; 320,000 compounds, 0.06% hits; in the data active means inhibition above about 10%, passing the limit was not always enough
PrP 5UTR inh: suppresses PrP 5' UTR mRNA reporter expression | cell-based PrP 5' UTR mRNA reporter, plate reader | inhibition, % (concentration not given with the values) | 340,000 compounds, 0.35% hits | AID 488862; in the data active means inhibition above about 52%; further: 0 = median of the neutral control wells
BJeLR lethal: BJeLR cell viability loss. inhibition, % (no concentration beside the values). 300,000 compounds, 0.17% hits. BJeLR (HRASV12) viability, CellTiter-Glo ATP luminescence, 48 h. AID 1554; in the data active means inhibition above about 50%
RecA intein inh: Mtb RecA intein splicing inhibition. P9WHJ3. cell-free RecA intein splicing, fluorescence. inhibition, % (concentration not given with the values). 290,000 compounds, 0.75% hits; in the data active means inhibition above about 30%;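 further: 0% = vehicle wells and 100% = reference inhibitor control wells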
FadD28 binding: blocks FadD28 binding to the bisubstrate probe. 360,000 compounds, 0.22% hits. inhibition, % at 12.5 µM. fluorescence polarization; in the data active means inhibition above about 8.5%, passing the limit was not always enough
Rv3671c inh: Rv3671c (M. tuberculosis) protease inhibition; P9WHR9; inhibition, % at 5.96 µM; 320,000 compounds, 0.048% hits; AID 2606; in the data active means inhibition above about 38%;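 further: extracellular domain of Rv3671c used as enzyme; 0% = enzyme with DMSO and 100% = no enzyme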
DNA intercal FP: DNA intercalation detected by acridine orange polarization counter-screen; shares compounds with UGM FP inh; acridine orange-DNA binding, fluorescence polarization; AC50, µM; 35 compounds, 60% hits;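 active means fitted AC50 no greater than ten times the top concentration tested, cut at about 17 µM in these data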
* = called active by the depositor; . = no result shown. An excerpt weighted towards active compounds, which were near 1.3% of everything screened.

SMILES | UGM FP inh | PrP 5UTR inh | BJeLR lethal | RecA intein inh | FadD28 binding | Rv3671c inh | DNA intercal FP
CC1Cc2ccccc2N1C(=O)CSc1ncccn1 (configuration not stated) | 4 | -24 | 5 | 0 | -1 | -5 | >35
COc1cccc(Nc2ccccc2C(=O)O)c1 | 2 | -19 | -4 | 7 | 1 | 11 | .
CCOC(=O)N1CCN(c2cc(NCCC(=O)O)c3c4c(onc24)-c2ccccc2C3=O)CC1 | -30 | -7 | . | . | 15* | -30 | >35
Cc1ccc(NCC(=O)N/N=C/c2ccc(OC(=O)c3ccco3)cc2)cc1 | -2 | -3 | 4 | 8 | -3 | 19 | .
Cc1cc(C)cc(NS(=O)(=O)c2ccc3c(c2)C(C)(C)C(=O)N3C)c1 | 1 | -12 | 1 | -1 | -1 | 3 | >35
Cc1cccc(N2C(=O)c3cccc4c(N(C)CCO)ccc(c34)C2=O)c1 | 3 | 0 | -5 | -20 | 2 | 9 | >35
O=c1ccc2c(-c3ccccc3)c3ccc(O)cc3oc-2c1 | 41* | . | 13 | -93 | 6 | 19 | 0.55*
Cc1cccc(NC(=S)N/N=C/c2ccc([N+](=O)[O-])s2)c1 | -2 | 0 | 2 | -14 | 1 | -4 | .
CCCc1nc2c3ccccc3ccn2c1Cc1ccc(OC)cc1C | . | . | . | . | -3 | . | .
COC1=C(Nc2ccc(OC)cc2)C(=O)c2ccccc2C1=O | 2 | -90 | 15 | 6 | -3 | -30 | .
S=c1nc(C2COc3ccccc3O2)[nH][nH]1 (configuration not stated) | -1 | -51 | 4 | -1 | 0 | 3 | .
